Our source for the growth values is PubChem BioAssay (NCI).

Some test systems named below: SK-MEL-2 melanoma; EKVX NSCLC; SN12C renal; UO-31 renal; TK-10 renal; CAKI-1 renal; A498 renal; CCRF-CEM leukemia; MOLT-4 leukemia; SR leukemia; OVCAR-8 ovarian; OVCAR-5 ovarian; OVCAR-4 ovarian; SK-OV-3 ovarian; IGROV1 ovarian; OVCAR-3 ovarian; HS 578T breast; NCI/ADR-RES ovarian; RPMI-8226 leukemia; ACHN renal.
Common to all, as to experiment: NCI-60 one-dose screen, 48 h (100 = growth as untreated, 0 = no growth, -100 = all killed)
What all share (conditions): 10 µM unless noted

Structures are written as SMILES. Compounds without any hit were thinned out: in the full panel of roughly 83,000, 20% have a hit.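 Compound tested at a single concentration for 48 hours in 96-well plates; a percent growth value below 10 was scored as active.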 Unmarked numbers belong to inactive results. Calls of active or inactive are those of the source.

`O=c1c(/C=C/c2ccco2)nnc(SCCN2CCOCC2)n1/N=C/c1ccc([N+](=O)[O-])cc1`: the growth in the assay with SK-MEL-2 melanoma was 106%; in the assay with EKVX NSCLC, 81.6%; in the assay with SN12C renal, 102%; with UO-31 renal it was 71.3%; in the assay with TK-10 renal, 154%; in the assay on CAKI-1 renal, 106%. The growth is 103% in the assay with A498 renal; -20.4% (active) in the assay with CCRF-CEM leukemia; 81.2% with MOLT-4 leukemia; 33.6% in the assay with SR leukemia; 94% in the assay on OVCAR-8 ovarian; 103% in the assay on OVCAR-5 ovarian. Besides, the growth was 97.2% in the assay on OVCAR-4 ovarian; 95% in the assay with SK-OV-3 ovarian; 82.8% in the assay with IGROV1 ovarian; 108% in the assay on OVCAR-3 ovarian; 96.9% with HS 578T breast; 101% in the assay on NCI/ADR-RES ovarian.
On to `O=C(O)c1cn(C2CC2)c2cc(N3CCN(Cc4nc5c(cnn5-c5ccc([N+](=O)[O-])cc5)c(=O)[nH]4)CC3)c(F)cc2c1=O`, for which the growth was 120% in the assay on SK-MEL-2 melanoma; 93.4% with EKVX NSCLC; 95.2% in the assay with SN12C renal; 71.8% in the assay on UO-31 renal; 122% with TK-10 renal; 94.8% in the assay on CAKI-1 renal. In addition, the growth with A498 renal was 101%; in the assay on CCRF-CEM leukemia, 99%; in the assay with MOLT-4 leukemia, 99.4%; in the assay with SR leukemia, 97.5%; in the assay with RPMI-8226 leukemia, 98%; in the assay with OVCAR-8 ovarian, 99.9%. Further, the growth with OVCAR-5 ovarian is 103%; with OVCAR-4 ovarian, 91.9%; in the assay with SK-OV-3 ovarian, 105%; in the assay with IGROV1 ovarian it was 94.2%; with OVCAR-3 ovarian it was 112%; in the assay on HS 578T breast, 105%. The growth in the assay on NCI/ADR-RES ovarian is 106%.
Turning to `COc1ncc(-c2ccc3ncnc(Nc4cccc(Cl)c4)c3c2)cc1NS(C)(=O)=O`, the growth with SK-MEL-2 melanoma was 32%; in the assay with EKVX NSCLC, 12.1%; in the assay on SN12C renal it was 29.1%; in the assay on UO-31 renal, 8.8% (active); in the assay with TK-10 renal, -11.1% (active); in the assay on CAKI-1 renal, 14.9%. For the same compound, the growth in the assay on A498 renal was 0.974% (active); in the assay on CCRF-CEM leukemia it was 32.5%; in the assay on MOLT-4 leukemia it was -6.32% (active); in the assay on SR leukemia, 50.6%; in the assay with RPMI-8226 leukemia it was 22.8%; in the assay with OVCAR-8 ovarian it was 45.5%. Also, the growth with OVCAR-4 ovarian was 70.7%; in the assay on SK-OV-3 ovarian, -11.2% (active); in the assay with IGROV1 ovarian, -45.5% (active); in the assay with OVCAR-3 ovarian it was 26.9%; in the assay on HS 578T breast it was 16.2%; in the assay with NCI/ADR-RES ovarian it was 51%.
As to `O=S(=O)(NCCCNc1cc(-c2cn(-c3ccccc3)nc2-c2cccc(O)c2)ccn1)c1ccccc1`, the growth in the assay with SK-MEL-2 melanoma is 74.6%; in the assay on EKVX NSCLC, 37.8%; in the assay on SN12C renal, 68.7%; with UO-31 renal it was 37.8%; in the assay on TK-10 renal, 62.5%; in the assay with CAKI-1 renal, 43.3%. Further, the growth with A498 renal was 50.6%; with CCRF-CEM leukemia it was 38.5%; in the assay on MOLT-4 leukemia it was 37.1%; in the assay on SR leukemia, 35.5%; in the assay on RPMI-8226 leukemia, 32.1%; in the assay on OVCAR-8 ovarian it was 46.1%. The growth in the assay with OVCAR-4 ovarian was 59.8%; with SK-OV-3 ovarian, 66.4%; in the assay on IGROV1 ovarian, 59.2%; in the assay on OVCAR-3 ovarian it was 58.9%; with HS 578T breast, 46.9%; with NCI/ADR-RES ovarian, 51.3%.
Regarding `O=[N+]([O-])c1cccc(-c2nc3sccn3c2-c2ccnc(NCCNS(=O)(=O)c3ccc(C(F)(F)F)cc3)n2)c1`, the growth in the assay on SK-MEL-2 melanoma is 26.9%; in the assay on EKVX NSCLC it was 39.5%; with SN12C renal it was 33%; in the assay on UO-31 renal it was 17.3%; in the assay on TK-10 renal, 57.9%; with CAKI-1 renal, 30.3%. Also, the growth in the assay with A498 renal was 36.6%; in the assay on CCRF-CEM leukemia, 20.2%; with MOLT-4 leukemia it was 18.2%; in the assay on SR leukemia, 39.2%; in the assay on RPMI-8226 leukemia it was 4.8% (active); in the assay on OVCAR-8 ovarian, 26.1%. Further, the growth with OVCAR-5 ovarian is 87.4%; in the assay on OVCAR-4 ovarian, 31.2%; in the assay on SK-OV-3 ovarian it was 74%; with IGROV1 ovarian, 27.1%; in the assay on OVCAR-3 ovarian it was 40.5%; with HS 578T breast, 66.4%. For the same compound, the growth in the assay with NCI/ADR-RES ovarian is 26.9%.
Regarding `CC(=O)CC(C)(C)c1ccc(Cl)cc1`, the growth is 108% in the assay on SK-MEL-2 melanoma; 101% in the assay with EKVX NSCLC; 97.7% with SN12C renal; 85.5% in the assay on UO-31 renal; 114% with TK-10 renal; 90.2% in the assay on CAKI-1 renal. In addition, the growth was 108% with A498 renal; 101% in the assay on CCRF-CEM leukemia; 100% with MOLT-4 leukemia; 101% with SR leukemia; 98.3% in the assay on RPMI-8226 leukemia; 101% with OVCAR-8 ovarian. In addition, the growth in the assay on OVCAR-5 ovarian is 95.7%; in the assay with OVCAR-4 ovarian, 93.6%; in the assay on SK-OV-3 ovarian it was 107%; with IGROV1 ovarian, 96%; in the assay with OVCAR-3 ovarian, 97.4%; in the assay with HS 578T breast, 99.5%. Also, the growth in the assay with NCI/ADR-RES ovarian was 96.2%.
As to `CC1CN(Cc2ccco2)C(=S)N(c2ccccc2)C1=O` (stereo not drawn), the growth in the assay with SK-MEL-2 melanoma was 108%; with EKVX NSCLC it was 84.2%; in the assay with SN12C renal, 92%; with UO-31 renal, 89.6%; in the assay with TK-10 renal, 100%; with CAKI-1 renal it was 60.4%. The growth is 100% in the assay with A498 renal; 83.7% with CCRF-CEM leukemia; 122% with MOLT-4 leukemia; 91.2% in the assay with SR leukemia; 88.1% with RPMI-8226 leukemia; 104% with OVCAR-8 ovarian. Further, the growth with OVCAR-5 ovarian is 105%; in the assay with OVCAR-4 ovarian, 97%; with SK-OV-3 ovarian it was 105%; in the assay on IGROV1 ovarian, 106%; in the assay on OVCAR-3 ovarian it was 106%; with HS 578T breast it was 101%. Moreover, the growth with NCI/ADR-RES ovarian was 108%.
For `CCCCCCCCCCCCCCCCCCSC1=CC(=O)C(OC)=C(OC)C1=O`, the growth in the assay with SK-MEL-2 melanoma is 96.5%; with EKVX NSCLC, 91.3%; in the assay with SN12C renal it was 80.9%; in the assay on UO-31 renal it was 76.6%; in the assay on TK-10 renal it was 91.6%; in the assay on ACHN renal, 93.1%. Besides, the growth was 96.3% with CAKI-1 renal; 91.9% in the assay with CCRF-CEM leukemia; 91.9% in the assay on MOLT-4 leukemia; 40.8% in the assay on RPMI-8226 leukemia; 86.2% in the assay with OVCAR-8 ovarian; 94.3% with OVCAR-5 ovarian. Moreover, the growth in the assay on OVCAR-4 ovarian was 109%; in the assay with SK-OV-3 ovarian, 95.7%; in the assay on IGROV1 ovarian, 106%; with OVCAR-3 ovarian, 98.2%; with HS 578T breast, 90.9%; in the assay with NCI/ADR-RES ovarian, 91.7%.
